From PubChem BioAssay
Only some compounds are listed: those with a hit (about 19% of all), similar ones and a draw of the others.
Giardia killer = Small Molecules that selectively kill Giardia lamblia: qHTS | Giardia lamblia trophozoite viability | activity change, % at 7.66 µM, hits read low | hit rate 0.15% among 340,000; in the data active = activity change below about -80%; inconclusive = between about -30% and that limit;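 note: parasites exposed to compound for two days anaerobically before the ATP read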
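Luminescent ATP signal served as the viability read-out, measured 15-30 min after adding ATP detection reagent to trophozoites that had been incubated with compounds for 48 hrs at 37 deg C anaerobically at 100 cells/well.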
TDP1 cell CPT = qHTS for Inhibitors of human tyrosyl-DNA phosphodiesterase 1 (TDP1): qHTS in cells in presence of CPT; chicken DT40 Tdp1-/-;hTDP1 cells + 20 nM CPT, ATP luminescence, 48 h; hit rate 12% among 420,000; Potency, µM (highest dose often 46.2 µM), without a hit: top-dose activity change, negative = growth inhibition, actives largely listed as inhibitors; AID 686979, 2013; note: potency is the fitted concentration of half-maximal effect; nearly all actives have a fitted effect of over 55% in size
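Chicken DT40 Tdp1-/- cells stably complemented with human TDP1 were seeded at 400 cells/well in medium containing 20 nM camptothecin, exposed to pin-transferred compounds, and grown at 37 °C for at least 48 hr. Viability was read as ATP luminescence.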
TDP1 cell noCPT = qHTS for Inhibitors of human tyrosyl-DNA phosphodiesterase 1 (TDP1): qHTS in cells in absence of CPT; DT40 Tdp1-/- hTDP1 cells, no CPT, ATP luminescence, 48 h; Potency, µM (top dose mostly 46.2 µM), without a hit: at the highest dose activity change, negative = growth inhibition, most hits filed as inhibitors; hit rate 15% among 420,000; AID 686978, 2013; note: potency is the fitted concentration of half-maximal effect; nearly all actives have a fitted effect of over 55% in size
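Compound effects on proliferation are scored in DT40 Tdp1-/-;hTDP1 cells in the absence of CPT. ATP levels (CellTiter-Glo luminescence) are recorded after a ≥48 hr, 37 °C incubation.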
ELG1 DNA repair = qHTS screen for small molecules that inhibit ELG1-dependent DNA repair in human embryonic kidney (HEK293T) cells expressing luciferase-tagged ELG1; hit rate 2.3% among 330,000; Potency, µM (titrated, usually from 46.1 µM), without a hit: top-dose activity change, negative = inhibition, most hits filed as inhibitors; HEK293T ELG1-luciferase reporter, luminescence, 16 h; DNA damage induced by 5-fluorouridine; note: potency is the fitted concentration of half-maximal effect; nearly all actives have a fitted effect of over 55% in size
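Step one: seed 2,000 cells per well. Step two: pin-transfer compound or DMSO alongside 5-fluorouridine. Step three: incubate 16 hr, 37 °C, 5% CO2. Step four: add ONE-Glo, wait 30 min, read luminescence.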
TDP1 inh = qHTS Assay for Inhibitors of Tyrosyl-DNA Phosphodiesterase (TDP1). Tyrosyl-DNA phosphodiesterase 1 (Homo sapiens), Q9NUW8. hit rate 0.28% among 350,000. AID 485290, 2010. recombinant TDP1, AlphaScreen DNA substrate cleavage. Potency, µM (titrated, usually from 130 µM), inactives show at the highest dose activity change, negative = inhibition, hits mostly inhibitors; note: potency is the fitted concentration of half-maximal effect; nearly all actives have a fitted effect of over 40% in size
Target sequence (Q9NUW8 whole entry, looked up): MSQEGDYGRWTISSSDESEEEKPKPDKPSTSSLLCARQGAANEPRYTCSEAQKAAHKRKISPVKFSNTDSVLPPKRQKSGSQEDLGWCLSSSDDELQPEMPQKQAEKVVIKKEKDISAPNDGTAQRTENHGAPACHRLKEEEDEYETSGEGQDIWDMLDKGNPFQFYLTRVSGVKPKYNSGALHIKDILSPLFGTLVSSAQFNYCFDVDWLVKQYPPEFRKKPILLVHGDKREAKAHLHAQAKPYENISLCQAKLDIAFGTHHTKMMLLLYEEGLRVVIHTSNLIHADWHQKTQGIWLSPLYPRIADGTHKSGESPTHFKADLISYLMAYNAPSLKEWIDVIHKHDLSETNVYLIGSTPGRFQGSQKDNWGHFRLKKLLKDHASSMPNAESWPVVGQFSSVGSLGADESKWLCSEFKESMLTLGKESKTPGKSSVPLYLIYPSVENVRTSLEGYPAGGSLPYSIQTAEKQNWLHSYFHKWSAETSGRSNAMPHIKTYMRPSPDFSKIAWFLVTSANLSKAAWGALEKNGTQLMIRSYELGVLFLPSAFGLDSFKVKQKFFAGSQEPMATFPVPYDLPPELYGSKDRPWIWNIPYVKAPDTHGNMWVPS
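Compounds were preincubated with Tdp1 (1 nM final) for 15 min at room temperature before substrate (15 nM final) started a 5 min reaction; beads (10 ug/ml final) were then added for 10 min before AlphaScreen detection.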
IL-1B inflam inh = qHTS for Inhibitors of Inflammasome Signaling: IL-1-beta AlphaLISA Primary Screen; THP-1 LPS/ATP IL-1B secretion, AlphaLISA, 16 h; stronger effect = lower value; activity change, % at 57.5 µM; hit rate 4.7% among 360,000; AID 743279, 2014; in the data active = activity change below about -50%; inconclusive = mostly about -30% to -49%
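THP-1 cells pretreated 1 hr with compounds (up to 57.5 uM final), then stimulated with LPS (250 ng/mL final) plus ATP (1.25 mM final); secreted IL-1B measured by AlphaLISA after 16 hr, decreased signal indicating inhibition.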
The depositor's hits bear a star; ? = inconclusive; / = no result shown; [ ] = dose if it differs, or a comment. Unless noted, calls come from the whole dose curve; as a rule, active = well fitted curve in the direction sought with a large enough effect; inconclusive = small, poorly fitted or top-dose-only effect, or another doubt; inactive = no such curve, though single readings can be large; an effect the other way counts as inactive or inconclusive. % is set by controls: 0 for no effect and ±100 for the full control effect.

SMILES	Giardia killer	TDP1 cell CPT	TDP1 cell noCPT	ELG1 DNA repair	TDP1 inh	IL-1B inflam inh
Cc1cc(-c2ccnc(-n3ncc(C(=O)NCCc4cccnc4)c3C)n2)c(C)s1	/	-3%[9.04 µM]	?	/	/	/
Cn1c(SCc2cccc(Br)c2)nc2c1c(=O)[nH]c(=O)n2C	-12	?	-29%	-4%	/	28
CCCOc1cccc(C(=O)N/N=C/c2ccoc2)c1	7	1%	22%	?	/	-7
CCOc1ccccc1NC(c1nnc(-c2ccccc2)o1)c1ccc(F)cc1Cl (centres undefined)	/	?	21µM*	/	-2%	/
COc1cccc2cc(CC(=O)c3ccc(C)cc3C)c(=O)oc12	6	?	-28%	?	/	?
Cc1ccc(Cl)cc1NC(=O)C(=O)NCCc1sc(-c2ccc(F)cc2)nc1C	/	?	?	/	5%	/
CC1CCCN(CCCNC(=O)c2cc3c(s2)-c2ccccc2OC3)C1 (centres undefined)	-20	?	?	?	-1%	-77*
O=C(c1ccc(Cl)cc1)c1c[nH]c(C(=O)C(Cl)(Cl)Cl)c1	10	12µM*	12µM*	9%	5%	-112*
COc1ccc(CN(C)C(=O)C2CSC3(C)CCC(=O)N23)cc1OC (centres undefined)	-13	-5%	-9%	13%	0%	-6
COc1ccc(/C=C2\C(=O)NC(=S)N2C(=O)c2ccc(C)cc2)cc1	-2	?	15µM*	16%	?	12
CC1COc2ccccc2N1C(=O)c1ccc(Cl)cc1 (centres undefined)	-8	-7%	-20%	-8%	/	16
O=C(CSc1nc(=O)n2ccccc2n1)N1CCCc2ccccc21	-1	-22%	1%	-2%	0%	8
CCN(CC)S(=O)(=O)c1ccc(NC(=O)c2ccc3c(=O)n4c(nc3c2)CCCCC4)cc1	/	23µM*	23µM*	/	8%	/
COCCCOc1cc(NCc2ccccc2)c2ncn(C(C)C)c2c1	-23	3%	-18%	24%	11%	-1
Cc1sc(NC(=O)c2cccs2)nc1-c1ccccc1	-19	23µM*	?	?	3%	?
CCN(c1cccc(C)c1)c1ncnc2c1cnn2-c1cccc(Cl)c1	/	?	?	/	-3%	/
O=C1CSC2(C(=O)N(Cc3ccccc3F)c3ccccc32)N1c1ccc(F)cc1 (centres undefined)	/	/	/	/	6%	/
COc1ccccc1CNC(=O)c1cc(C(=O)CC(C)C)c[nH]1	17	?	?	-6%	/	-14
CCOc1ccccc1C1CC(=O)NC2=C1C(=O)CCC2 (centres undefined)	-9	?	16µM*	-15%	7%	23
COc1cc(CN2CCC3(CC2)CC3C(=O)Nc2ccc3sc(C)nc3c2)ccc1F (centres undefined)	/	-8%	-15%	/	/	/
O=c1[nH]c(CN2CCN(C/C=C/c3ccccc3)CC2)nc2ccccc12	-24	?	-26%	-12%	9%	10
C=CCOc1ccccc1CN1CCC(Cc2ccccc2)CC1	-6	?	?	-20%	/	-86*
CCCCCCCCNS(=O)(=O)CCNCCc1ccccc1	-1	-29%	?	/	/	?
COc1cc(Nc2c3c(nc4ccccc24)CCC3)cc(OC)c1OC	-14	1.8µM*	2.1µM*	-1%	/	6
